Screening results as filed in PubChem BioAssay.
p-CIP stab down = lowers stability of the mouse p/CIP coactivator protein; hit rate 0.01% among 290,000; F442A p/CIP-EGFP cells, EGFP fluorescence, 16 h; decrease of EGFP signal, % at 10 µM; Q05BA5;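 active means EGFP signal decrease of at least 30% at 10 µM or well 3 SD below plate mean, unless failing retest; inactive means the rest, including hits failing retest or dose response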
Target sequence (Q05BA5 1-1403): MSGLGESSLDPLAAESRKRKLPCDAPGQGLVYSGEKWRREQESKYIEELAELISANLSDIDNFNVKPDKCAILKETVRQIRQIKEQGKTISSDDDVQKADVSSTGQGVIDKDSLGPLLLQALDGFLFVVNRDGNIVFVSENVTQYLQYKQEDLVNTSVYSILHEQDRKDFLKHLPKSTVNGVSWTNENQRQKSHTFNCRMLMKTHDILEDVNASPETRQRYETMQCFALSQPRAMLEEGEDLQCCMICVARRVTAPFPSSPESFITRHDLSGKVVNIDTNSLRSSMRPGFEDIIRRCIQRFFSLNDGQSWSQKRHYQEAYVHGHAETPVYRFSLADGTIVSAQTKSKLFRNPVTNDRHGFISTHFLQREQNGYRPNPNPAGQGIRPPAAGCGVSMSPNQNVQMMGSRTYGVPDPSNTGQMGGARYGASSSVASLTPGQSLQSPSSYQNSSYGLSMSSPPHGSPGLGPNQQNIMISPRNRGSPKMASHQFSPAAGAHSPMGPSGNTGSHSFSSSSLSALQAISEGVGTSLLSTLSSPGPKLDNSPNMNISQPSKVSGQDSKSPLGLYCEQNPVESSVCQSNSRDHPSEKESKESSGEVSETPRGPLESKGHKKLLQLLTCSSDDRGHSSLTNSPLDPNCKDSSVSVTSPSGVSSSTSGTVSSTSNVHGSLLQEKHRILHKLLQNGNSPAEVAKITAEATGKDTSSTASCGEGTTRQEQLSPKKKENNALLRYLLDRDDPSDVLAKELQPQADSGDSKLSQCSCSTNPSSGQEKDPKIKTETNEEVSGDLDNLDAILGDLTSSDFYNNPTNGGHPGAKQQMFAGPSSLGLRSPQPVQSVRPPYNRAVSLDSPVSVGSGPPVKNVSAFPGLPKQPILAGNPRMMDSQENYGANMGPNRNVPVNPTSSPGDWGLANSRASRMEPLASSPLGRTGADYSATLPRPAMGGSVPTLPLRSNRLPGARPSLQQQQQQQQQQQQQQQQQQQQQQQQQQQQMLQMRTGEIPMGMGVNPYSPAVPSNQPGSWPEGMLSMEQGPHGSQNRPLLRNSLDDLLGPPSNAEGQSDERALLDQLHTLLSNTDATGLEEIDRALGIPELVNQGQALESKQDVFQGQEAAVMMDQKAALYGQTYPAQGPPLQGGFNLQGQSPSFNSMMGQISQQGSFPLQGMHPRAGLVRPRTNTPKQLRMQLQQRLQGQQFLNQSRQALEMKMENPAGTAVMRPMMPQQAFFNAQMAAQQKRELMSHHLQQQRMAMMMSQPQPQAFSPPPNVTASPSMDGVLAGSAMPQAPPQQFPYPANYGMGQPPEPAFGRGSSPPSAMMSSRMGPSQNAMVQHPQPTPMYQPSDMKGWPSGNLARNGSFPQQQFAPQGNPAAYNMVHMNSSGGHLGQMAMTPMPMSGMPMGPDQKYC
Cardio protect = modulators protecting cardiomyocytes from myocardial damage; H9c2 cardiomyocytes, H2O2 injury protection, ATPLite, 2 h; protection from H2O2 cell death, % at 20 µM; hit rate 0.63% among 360,000; AID 588492;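 active means compounds giving at least 50% protection of heart cells from peroxide-induced death in the single-dose screen, raw or plate-pattern-corrected value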
HSV augment = HSV replication enhancement. HSV replication augmentation in cells, fold increase. maximum fold increase. hit rate 0.005% among 220,000. AID 1956; in the data active means maximum fold increase above about 1.5; tested in PC3 cells
V-ATPase pHluor = yeast V-ATPase proton transport regulation by pHLuorin. response, % at 10 µM. S. cerevisiae, pHLuorin cytosolic pH fluorescence. hit rate 0.37% among 350,000; in the data active means response mostly above about 7.3%, no sharp cut-off; inactive means mostly below about 5.4%; further: actives read high
MIN6 prolif = inducers of beta-cell replication in MIN6 cells. MIN6 cells proliferation, ATPlite luminescence, 48 h; cells starved in 0.2% serum; 100% = growth in 10% serum. proliferation, % at 10 µM. hit rate 0.29% among 330,000. AID 2380;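 active means compounds whose signal lies at least 3.5 SD above the mean of all wells on their plate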
Yeast superoxide = yeast age-related superoxide inhibition as caloric restriction mimetic | S. cerevisiae aged cells, superoxide DHE fluorescence; hits give low values | superoxide response (% of plate mean), % at 10 µM | hit rate 0.18% among 330,000;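 active means superoxide response under a set limit, about three screen SD below normal, cut at about 65% in these data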;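 further: yeast aged for seven days with compound at 30 °C before DHE staining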
Superoxide pick = confirmation of caloric restriction mimetics inhibiting yeast age-related superoxide | shares compounds with Yeast superoxide | S. cerevisiae aging, superoxide DHE fluorescence; hits give low values | superoxide response (% of plate), % at 10 µM | hit rate 1% among 850 | AID 434994;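 active means superoxide signal below 65% of the plate average of sample wells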;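 further: cells aged with compound for 7 days at 30 degrees C before staining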
DHE fluor count = DHE fluorescence interference, counter-screen artifact | 850 tested, under 10 active | AID 435000 | fluorescence response, % at 10 µM | shares compounds with Yeast superoxide | S. cerevisiae BY4741, flow cytometry; hits give low values;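 active means fluorescence response below 15%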;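 further: lower means stronger quenching of DHE signal or ROS scavenging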
Hits are given with their value; 0 = inactive; - = no result shown. An excerpt weighted towards active compounds, which were near 1.4% of everything screened.

SMILES | p-CIP stab down | Cardio protect | HSV augment | V-ATPase pHluor | MIN6 prolif | Yeast superoxide | Superoxide pick | DHE fluor count
O=C(c1cccnc1)N1CCN(c2ccccc2Cl)CC1 | 0 | - | 0 | - | 0 | 0 | 0 | 0
CN(C)S(=O)(=O)n1cnc([C@@H]2[C@H]3C(=O)OC[C@@H]3C[C@@]23N=CN(Cc2ccccc2)C3=O)c1 | - | 0 | - | 0 | 0 | 0 | - | -
O=c1cc(O)c2c(=O)n(C3CCCCC3)c3ccccc3c2o1 | 0 | 0 | 0 | 0 | 0 | 0 | 0 | 0
CC1CCCN(C(C(=O)Nc2ccc3c(c2)OCCO3)c2ccccc2)C1 (configuration not stated) | 0 | 0 | 0 | 0 | 0 | 0 | - | -
Cc1ccc(NC(=O)c2cc(C)nc3ccccc23)cc1 | 0 | 0 | - | 0 | 0 | 0 | - | -
CC(=O)Nc1c2c(nn1-c1ccc(F)cc1)CSC2 | 0 | 0 | - | 0 | 0 | 0 | - | -
CC(C)NC(=O)c1ccc(C(C)C)cc1 | 0 | 0 | 0 | 0 | - | 52 | 0 | 0
CCOc1ccccc1NC(=O)NCc1ccc(F)cc1 | 0 | 0 | 0 | 0 | 0 | 64.5 | 0 | 0
COc1cccc(-c2cc3nc(-c4ccccc4)cc(=O)n3[nH]2)c1 | 0 | 0 | - | 0 | 0 | 0 | 0 | 0
CCOC(=O)C1CCN(C(=O)COc2ccc(C(=O)c3ccccc3)cc2)CC1 | - | 0 | - | - | 0 | 63.5 | 0 | 0
CC(=O)Nc1ccc(N/C=C(\C=O)c2nc3ccccc3o2)cc1 | 0 | 0 | 0 | 0 | 0 | 0 | - | -
CN(C)S(=O)(=O)N1CCN(c2cccc(Cl)c2)CC1 | 0 | 0 | 0 | 0 | 0 | 64 | 0 | 0
Cc1cc(C)c(NC(=O)CSc2nnc(CNC(=O)c3ccco3)o2)c(C)c1 | 0 | 0 | - | 0 | 0 | 0 | - | -
COc1ccc(CCNC(=O)c2cc(-c3ccccc3OC)on2)cc1OC | 0 | 0 | 0 | 0 | 0 | 0 | - | -
COc1ccc(OC)c(-n2nnnc2SCC(=O)NCCc2ccccc2)c1 | 0 | 0 | 0 | - | 0 | 52.6 | 0 | 0
O=S(=O)(c1ccc(Br)s1)N1CCC(Cc2ccccc2)CC1 | 0 | 0 | 0 | 0 | 0 | 0 | - | -
CC(C)(C)c1ccc(NS(=O)(=O)c2ccc(N)cc2)cc1 | 0 | 0 | 0 | 0 | 0 | 0 | 0 | 0
O=C1NC2(CCCCC2)C(=O)N1c1ccccc1 | 0 | 0 | 0 | 0 | 0 | 0 | - | -
Cc1ccc(C)c(N2CCN(C(=O)c3ccccc3Br)CC2)c1 | - | 0 | 0 | 0 | 0 | 0 | 0 | 0
CC(C)(C)n1nc(-c2ccc(Cl)cc2)c2c(N)ncnc21 | 0 | 0 | 0 | 0 | 0 | 49.6 | 55.8 | 0
Cc1ccc(C(=O)NNC(=S)NC(=O)c2ccco2)cc1 | 0 | 0 | 0 | 0 | 0 | 0 | - | -
COCCNS(=O)(=O)c1ccccc1 | 0 | 0 | 0 | 0 | 0 | 0 | - | -
O=C(c1cccc(F)c1)N1CCCN(C(=O)c2cccc(F)c2)CC1 | 0 | 0 | 0 | 0 | 0 | 0 | - | -
Cc1cccc(C)c1NC(=O)COC(=O)/C=C/c1ccc(S(=O)(=O)N2CCOCC2)cc1 | - | 0 | - | 0 | 0 | 0 | - | -
COc1cccc(Cn2c(NCc3cccnc3)nc3c2c(=O)n(C)c(=O)n3C)c1 | 0 | 0 | 0 | 0 | 0 | 0 | - | -
SMILES | p-CIP stab down | Cardio protect | HSV augment | V-ATPase pHluor | MIN6 prolif | Yeast superoxide | Superoxide pick | DHE fluor count
CN(C)S(=O)(=O)c1ccc(Cl)c(NC(=O)CN2CCN(c3ccccn3)CC2)c1 | 0 | 0 | - | 0 | 0 | - | 0 | 0
CCOC(=O)C(NC(C)=O)(Nc1ccc(F)cc1)C(F)(F)F (configuration not stated) | 0 | 0 | 0 | 0 | 0 | 0 | - | -
O=S(=O)(c1ccc(Cl)s1)N1CCC(Cc2ccccc2)CC1 | 0 | 0 | 0 | 0 | 0 | 62.3 | 0 | 0
O=C(CSc1nnc(-c2ccc(O)cc2)n1Cc1ccco1)c1ccccc1 | 0 | 0 | 0 | 0 | 0 | 0 | - | -
O=C(CSc1nnc(-c2cccnc2)o1)Oc1ccccc1 | 0 | 0 | 0 | 0 | 0 | 0 | - | -
CC1C(=O)N(Cc2ccccc2F)c2ccccc2N1C(=O)c1c(F)cccc1F (configuration not stated) | 0 | 0 | - | 0 | 0 | 65 | 0 | 0
Cc1cccc(NS(=O)(=O)c2ccc(C)c(C(=O)NCC(c3ccco3)N3CCCCC3)c2)c1 (configuration not stated) | - | 0 | - | 0 | 0 | - | - | -
CNC(=O)c1c(NC(=O)c2ccc(S(=O)(=O)N(C)c3ccccc3)cc2)sc2c1CCN(C(C)C)C2 | 0 | - | - | - | 0 | 54 | 0 | 0
N#Cc1ccc(N2CCN(C(=O)c3cccc(F)c3)CC2)c(F)c1 | 0 | 0 | 0 | 0 | 0 | 0 | 0 | 0
O=C(/C=C/c1ccc(F)cc1)Nc1cc(S(=O)(=O)N2CCOCC2)ccc1N1CCCC1 | 0 | 0 | 0 | 0 | 0 | 0 | - | -
O=C(CN1C(=O)NC2(CCCC2)C1=O)OCc1ccc(Cl)cc1Cl | - | 0 | - | 0 | 0 | 0 | - | -
O=c1cc(-c2ccccc2)nc2cc(-c3ccc(F)cc3)[nH]n12 | - | 0 | - | 0 | 0 | 0 | 0 | 0
CCOC(=O)c1ncn2c1[C@@H]1CCNC1C(=O)c1cc(OC)ccc1-2 (some centres not stated) | - | 0 | - | 0 | 0 | 0 | - | -
CN(C)S(=O)(=O)N1CCN(c2ccccc2)CC1 | 0 | 0 | 0 | 0 | 0 | 0 | - | -
CCCCOC(=O)Cn1c(-c2ccccc2)nc2ccccc2c1=O | 0 | 0 | 0 | 0 | 0 | 0 | - | -
CCCc1nc2ccccc2c(=O)n1CC(=O)c1ccc(F)cc1 | 0 | 0 | - | 0 | 0 | 0 | - | -
COC1CCN(Cc2c(C(=O)N3CCN(C4CCCCC4)CC3)nc3ccccn23)CC1 | 0 | 0 | - | 0 | 0 | 0 | - | -
CCc1ccc(NC(=O)C2CCCCC2C(=O)O)cc1 (configuration not stated) | 0 | 0 | 0 | 0 | 0 | 0 | - | -
O=C(O)C1OC(Oc2c(-c3ccc(O)c(O)c3)oc3cc(O)cc(O)c3c2=O)C(O)C(O)C1O (configuration not stated) | 0 | - | 0 | - | 0 | 0 | - | -
Cc1ccc(-c2nc(N)n(S(C)(=O)=O)n2)cc1 | 0 | 0 | 0 | 0 | 0 | 65 | 0 | 0
CC(C)c1ccc(/C=C/C(=O)NC(=S)Nc2ccc(CN3CCOCC3)cc2)cc1 | 0 | 0 | 0 | 0 | 0 | 61 | 0 | 0
O=C(OCc1cc(=O)n2ccsc2n1)C1(c2ccccc2)CC1 | - | 0 | - | 0 | - | - | - | -
O=C(OCn1nnc2ccccc2c1=O)c1ccc(F)c(S(=O)(=O)N2CCOCC2)c1 | - | 0 | - | - | - | - | - | -
O=C(Cn1[nH]c(=O)c2ccccc2c1=O)OCC(=O)c1ccccc1 | - | 0 | - | 0 | 0 | 0 | - | -
Cc1cc(Cl)ccc1C(O)c1ncc(-c2ccc(F)cc2)[nH]1 (configuration not stated) | - | 0 | - | - | - | - | - | -
SMILES | p-CIP stab down | Cardio protect | HSV augment | V-ATPase pHluor | MIN6 prolif | Yeast superoxide | Superoxide pick | DHE fluor count
COc1cccc2cc(C(=O)NC(C)c3ccccc3)c(=O)oc12 (configuration not stated) | 0 | 0 | - | 0 | 0 | 0 | - | -
O=C(c1ccccc1Br)N1CCN(c2ccccc2)CC1 | 0 | 0 | 0 | 0 | 0 | 0 | 0 | 0
CC1CCN(S(=O)(=O)c2ccc(C(=O)Nc3nnc(-c4ccccn4)o3)cc2)CC1 | 0 | 0 | 0 | 0 | 0 | 0 | 0 | 0
Cc1cc(SCC(=O)NCCC2=CCCCC2)nc2ccccc12 | 0 | 0 | 0 | 0 | 0 | 0 | - | -
O=C(CCn1cnc2ccccc21)N/N=C/c1ccc(O)cc1 | 0 | 0 | 0 | 0 | 0 | 65 | 0 | 0
COC(=O)N[C@H](CC(C)=O)c1cccc(C(F)(F)F)c1 | 0 | 0 | 0 | 0 | 0 | 0 | - | -
